# Experimental data taken from PubChem BioAssay AID624100 (ICCB-Longwood Screening Facility, Harvard Medical School, 2012).
# Some of the results follow. Active and inactive are the calls of the source.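 The calls were made as follows: active = average inhibition over replicates above about 50%, so the earlier screening hit is confirmed (limit read from the data); inactive = the rest, counted as false positives.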
# Molecular target: Ubiquitin carboxyl-terminal hydrolase isozyme L5 (Homo sapiens) (UniProt Q9Y5K5)
# Sequence (Q9Y5K5 whole entry, looked up): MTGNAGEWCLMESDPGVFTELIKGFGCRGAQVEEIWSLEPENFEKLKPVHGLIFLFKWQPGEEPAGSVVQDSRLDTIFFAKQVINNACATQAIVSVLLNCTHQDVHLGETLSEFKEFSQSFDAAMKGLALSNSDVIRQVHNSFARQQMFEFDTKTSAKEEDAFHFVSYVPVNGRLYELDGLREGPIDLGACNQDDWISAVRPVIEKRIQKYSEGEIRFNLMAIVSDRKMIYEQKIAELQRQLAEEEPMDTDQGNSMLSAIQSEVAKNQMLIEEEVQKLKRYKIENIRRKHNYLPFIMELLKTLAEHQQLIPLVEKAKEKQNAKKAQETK
# Assay: proteasome-bound UCH37 Ub-AMC cleavage inhibition – biochemical, Ub-AMC cleavage rate, fluorescence, confirmation (AID 624100);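 also: based on cleavage rate fitted by regression over a 30 min kinetic read; 0% = proteasome plus Ub-AMC and 100% = Ub-AMC without proteasome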
# Details: at 20 µM, hits give high values
row,Structure (SMILES),inhibition
1,COc1ccc(Cn2nnc3c(=O)[nH]c(C4CCN(C(=O)c5ccccc5Cl)CC4)nc32)cc1,17.8% (inactive)
2,Cc1ccc(Nc2cc(C)nc3c(C)ccc([N+](=O)[O-])c23)cc1,0.827% (inactive)
3,Cc1[nH][nH]c(=O)c1C(c1ccc(-c2ccc(Cl)cc2)o1)c1c(C)[nH][nH]c1=O,6.33% (inactive)
4,CCCCCCCCn1c2c(c(=N)c3c1CCC3)CCCC2,42.2% (inactive)
5,CC(OC(=O)c1c(F)cccc1F)C(=O)NCCC1=CCCCC1 (stereo not given),32.7% (inactive)
6,O=C(OCC(=O)N1CCN(c2ccccc2)CC1)c1ccc([N+](=O)[O-])s1,22.8% (inactive)
7,O=C(NC1CCCC1)C(c1ccc(N2CCOCC2)cc1)N(C(=O)c1ccco1)c1ccccc1F (stereo not given),4.55% (inactive)
8,O=c1ccc2c(-c3ccccc3S(=O)(=O)O)c3ccc(O)c(O)c3oc-2c1O,36.2% (inactive)
9,O=C1Nc2ccc([N+](=O)[O-])cc2C1=Nc1cccc(CO)c1,-1.27% (inactive)
10,COCCN1C=C2C(=O)C(C)(OC(=O)C3CCCC3)C(=O)C=C2C=C1c1ccsc1 (stereo not given),24.9% (inactive)
11,O=C1C(Cl)=C(Oc2ccccc2)C(=O)c2ccccc21,95.2% (active)
12,Cn1ccc(=Nc2ccc(NC(=O)c3ccc(N=c4ccn(C)c5ccc([N+](=O)[O-])cc45)cc3)cc2)cc1,71.3% (active)
13,CCN(CC)CCCC(C)n1c2nc(=O)[nH]c(=O)c-2nc2cc(Cl)ccc21 (stereo not given),85.1% (active)
14,CC(C)NC(=O)/C(C#N)=C\c1ccc(N(C)C)c(Br)c1,9.32% (inactive)
15,O=C(O)C(c1ccccc1)N1C(=O)/C(=C\c2ccc(-c3cccc(Cl)c3)o2)SC1=S (stereo not given),67.4% (active)
16,COC1=C(N2CCOCC2)C(=O)c2ccccc2C1=O,12.6% (inactive)
17,COc1cc(NC(=O)COC(=O)c2ccc([N+](=O)[O-])s2)cc(OC)c1OC,14.6% (inactive)
18,CC(=O)N1C(=O)/C(=C2\SC(=S)N(NC(=O)c3ccc(O)cc3)C2=O)c2ccccc21,63.5% (active)
19,N#C/C(=C/c1ccc(N2CCOCC2)o1)C(=O)N1CCOCC1,29.8% (inactive)
20,CC1CCCN(C(=O)c2ccc3c(c2)C(=O)N(CCC2=CCCCC2)C3=O)C1 (stereo not given),61% (active)
21,COc1ccc(S(=O)(=O)/N=C2\C=C(NS(=O)(=O)c3ccccc3)C(=O)c3ccccc32)cc1,83.7% (active)
22,CC(C)CC[n+]1ccn(C2=C([O-])c3ccccc3C(=O)/C2=N\S(=O)(=O)c2ccccc2)c1,29.9% (inactive)
23,O=C(/C=C/c1ccccc1)c1ccoc1,8.47% (inactive)
24,CCOC(=O)c1c(C)[nH]c2c1-c1ccccc1C(=O)C2=O,90.1% (active)
25,COc1cccc(C2/C(=C(/O)c3ccc(F)cc3)C(=O)C(=O)N2CCN(C)C)c1 (stereo not given),12.7% (inactive)
